Laboratory results: PubChem BioAssay (NCATS)
Records with an inconclusive call do not appear. Calls of active or inactive are those of the source. Calls come from the whole dose curve; as a rule, active = well fitted curve in the direction sought with a large enough effect; inconclusive = small, poorly fitted or top-dose-only effect, or another doubt; inactive = no such curve, though single readings can be large; an effect the other way counts as inactive or inconclusive.

Assays:
[1] = tested on: CRL-7250; test: Cytotoxic Profiling of Annotated Libraries Using Quantitative High-Throughput Screening (AID 1296008); details: Five cell lines viability, CellTiter-Glo ATP luminescence, 48-72 h; max response: stronger effect = lower value; note: nearly all actives have a fitted effect of over 60% in size; for max response: % is set by controls: 0 for no effect and ±100 for the full control effect
Method in brief: (§1)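 Cytotoxicity was measured as CellTiter-Glo ATP luminescence, read after 10 min at room temperature. Compound treatment of the cells lasted 48 or 72 hr at 37 degrees Celsius in a qHTS format.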

[2] = tested on: HEK293; test: as above; details: Five cell lines viability, CellTiter-Glo ATP luminescence, 48-72 h; max response: stronger effect = lower value
Method in brief: as §1

[3] = tested on: HaCat; test: as above; details: Five cell lines viability, CellTiter-Glo ATP luminescence, 48-72 h; max response: stronger effect = lower value
Method in brief: as §1

[4] = tested on: KB-3-1; test: as above; details: Five cell lines viability, CellTiter-Glo ATP luminescence, 48-72 h; max response: stronger effect = lower value
Method in brief: as §1

[5] = tested on: NIH3T3; test: as above; details: Five cell lines viability, CellTiter-Glo ATP luminescence, 48-72 h; max response: stronger effect = lower value
Method in brief: as §1

[6] = tested on: HACAT; test: qHTS assay to identify novel small-molecules to repurpose for Merkel cell carcinoma treatment (AID 1296009); details: MCC and control cell lines, CellTiter-Glo viability, 72 h; at 44.8 µM (top of the series) unless noted; note: nearly all actives have a fitted effect of over 60% in size
Method in brief: (§2)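 Cell viability measured by CellTiter-Glo following 72 hr compound treatment at 37 degree celsius, with NPC and MIPE libraries tested in 8- and 11-point concentration series.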

[7] = tested on: NIH3T3; test: as above; details: MCC and control cell lines, CellTiter-Glo viability, 72 h; at 44.8 µM (top of the series) unless noted
Method in brief: as §2

[8] = tested on: C33A; test: Primary qHTS to identify gynecologic anti-cancer compounds using libraries of approved drugs and bioactive compounds (AID 1345084); details: Gynecologic cancer cell panel viability, ATPlite luminescence, 48 h; series mostly up to 57.5 µM; note: % is set by controls: 0 for no effect and ±100 for the full control effect; nearly all actives have a fitted effect of over 55% in size
Method in brief: (§3)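 Five-point cytotoxicity, 48 h drug exposure at 37 C, 5% CO2, on cells seeded 16 h beforehand. ATP content read by ATPlite luminescence.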

[9] = tested on: CAOV3; test: as above; details: Gynecologic cancer cell panel viability, ATPlite luminescence, 48 h; series mostly up to 57.5 µM
Method in brief: as §3

[10] = tested on: CASKI; test: as above; details: Gynecologic cancer cell panel viability, ATPlite luminescence, 48 h; series mostly up to 57.5 µM
Method in brief: as §3

[11] = tested on: Es-2; test: as above; details: Gynecologic cancer cell panel viability, ATPlite luminescence, 48 h; series mostly up to 57.5 µM
Method in brief: as §3

[12] = tested on: HeLa; test: as above; details: Gynecologic cancer cell panel viability, ATPlite luminescence, 48 h; series mostly up to 57.5 µM
Method in brief: as §3

[13] = tested on: Hek293T; test: as above; details: Gynecologic cancer cell panel viability, ATPlite luminescence, 48 h, control line for the selectivity index; series mostly up to 57.5 µM
Method in brief: as §3

[14] = tested on: JEG-3; test: as above; details: Gynecologic cancer cell panel viability, ATPlite luminescence, 48 h; series mostly up to 57.5 µM
Method in brief: as §3

CC1CCC2(C(=O)O)CCC3(C)C(=CCC4C5(C)C[C@@H](O)[C@@H](O)C(C)(CO)C5CCC43C)C2C1(C)O (some centres undefined)
inactive: max response [1] -2.68% | max response [2] -0.908% | outcome [3] | outcome [4] | outcome [5] | outcome [6] inactive [at 17.4 µM] | outcome [7] inactive [at 17.4 µM] | Potency [8] | Potency [9] | outcome [10] | Potency [11] | Potency [12] | Potency [13] | Potency [14]

COCCN1CCC(C(=O)NO)(S(=O)(=O)c2ccc(Oc3ccc(OC(F)(F)F)cc3)cc2)CC1
inactive: max response [1] -0.582% | max response [2] -3.44% | outcome [3] | outcome [4] | outcome [5] | outcome [6] | outcome [7] | Potency [8] | Potency [9] | outcome [10] | Potency [11] | Potency [12] | Potency [13] | Potency [14]

C[C@H](O)C(O)(C(=O)OCc1ccccc1NC(=O)CCC(N)C(=O)O)[C@H](C)O (some centres undefined)
inactive: max response [1] -7.85% | max response [2] -11.8% | outcome [3] | outcome [4] | outcome [5] | outcome [6] inactive [at 17.4 µM] | outcome [7] inactive [at 17.4 µM] | Potency [8] | Potency [9] | outcome [10] | Potency [11] | Potency [12] | Potency [13] | Potency [14]

COc1cccc(OC)c1-c1cc(C(=O)N[C@@H](CC(C)C)C(=O)O)nn1-c1ccnc2cc(Cl)ccc12
inactive: outcome [1] | max response [2] -1.22% | outcome [3] | outcome [4] | outcome [5] | outcome [6] | outcome [7] | Potency [8] | Potency [9] | outcome [10] | Potency [11] | Potency [12] | Potency [13] | Potency [14]

C=C(C)[C@@H]1CC[C@]2(C(=O)O)CC[C@]3(C)C(CCC4[C@]5(C)C(CC[C@]43C)C(C)(C)[C@@H](O)[C@@H]5C(=O)O)C12 (some centres undefined)
inactive: outcome [1] | max response [2] -0.322% | outcome [3] | outcome [4] | outcome [5] | outcome [6] inactive [at 17.4 µM] | outcome [7] inactive [at 17.4 µM] | Potency [8] | Potency [9] | outcome [10] | Potency [11] | Potency [12] | Potency [13] | Potency [14]

CC1=CC(=O)C(=C(C)C)CC2C(C)(O)CCC12O (centres undefined)
inactive: outcome [1] | max response [2] -0.243% | outcome [3] | max response [4] 8.8% | outcome [5] | outcome [6] | outcome [7] | Potency [8] | Potency [9] | outcome [10] | Potency [11] | Potency [12] | Potency [13] | Potency [14]

CC(O)C(O)/C=C/C=C/C(=O)O[C@@H]1C=C(C(=O)O)[C@](O)(CO)[C@@]2(C)CCCC(C)(C)[C@H]12 (some centres undefined)
inactive: max response [1] -15.6% | max response [2] -10.2% | outcome [3] | max response [4] 4.17% | outcome [5] | outcome [6] inactive [at 17.4 µM] | outcome [7] inactive [at 17.4 µM] | Potency [8] | Potency [9] | outcome [10] | Potency [11] | Potency [12] | Potency [13] | Potency [14]

Cn1c2ccc(NC(=O)c3ccccc3)cc2c(=O)n2nc(C(=O)O)cc12
inactive: outcome [1] | max response [2] -1.26% | outcome [3] | max response [4] 0.84% | outcome [5] | outcome [6] inactive [at 17.4 µM] | outcome [7] inactive [at 17.4 µM] | Potency [8] | Potency [9] | outcome [10] | Potency [11] | Potency [12] | Potency [13] | Potency [14]

C[C@@]1(C(=O)O)CCC[C@@]2(C)C3=CC[C@H]4C[C@@]3(CC[C@H]12)CC4(O)CO (some centres undefined)
inactive: max response [1] -19% | max response [2] 4.94% | outcome [3] | outcome [4] | outcome [5] | outcome [6] | outcome [7] | Potency [8] | Potency [9] | outcome [10] | Potency [11] | Potency [12] | Potency [13] | Potency [14]

COc1ccc2[nH]c(S(=O)Cc3ncc(C)c(OC)c3C)nc2c1 (centres undefined)
inactive: max response [1] -15.2% | max response [2] 3.04% | outcome [3] | max response [4] 6.01% | outcome [5] | outcome [6] | outcome [7] | Potency [8] | Potency [9] | outcome [10] | Potency [11] | Potency [12] | Potency [13] | Potency [14]

C[C@@H]1CC[C@]2(C(=O)O)CC[C@]3(C)C(=CCC4[C@@]5(C)C[C@@H](O)[C@H](O)[C@@](C)(CO)C5CC[C@]43C)C2[C@H]1C (some centres undefined)
inactive: max response [1] -10.8% | max response [2] 4.76% | outcome [3] | max response [4] 3.75% | outcome [5] | outcome [6] inactive [at 17.4 µM] | outcome [7] inactive [at 17.4 µM] | Potency [8] | Potency [9] | outcome [10] | Potency [11] | Potency [12] | Potency [13] | Potency [14]
